KB-3-1 cytotox = qHTS assay for MDR1-selective chemotherapeutics: Primary screen using the parental adenocarcinoma cell KB-3-1 | KB-3-1 viability, CellTiter-Glo ATP luminescence, 72 h | Potency, µM (highest dose often 46.1 µM), actives largely listed as cytotoxic | 400,000 tested, 1.4% active; also: potency is read from the fitted curve at half-maximal effect; % is scaled to controls: 0 for no effect and ±100 for the full control effect; nearly all actives have a fitted effect of over 60% in size
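Using CellTiter-Glo luminescence, growth of non-resistant KB-3-1 adenocarcinoma cells is assessed 72 h after pin-tool compound addition at 37 °C. Normalized responses across the concentration series yield fitted curves.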
hERG WT inh = qHTS for Inhibitors of KCHN2 3.1: Wildtype qHTS; Voltage-gated inwardly rectifying potassium channel KCNH2 (Homo sapiens), Q12809; U2OS, BacMam KCNH2, thallium flux FluxOr; active compounds read low; activity change, % at 1.84 µM; 340,000 tested, 0.37% active; AID 720551, 2013;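 active = maximum activity change below -70%; inconclusive = maximum activity change between -70% and -50%; inactive = maximum activity change above -50%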; also: % is scaled to controls: 0 for no effect and ±100 for the full control effect
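U2OS cells were transduced with wild-type KCNH2 virus (2.03 x 10^8 / mL) for 4 h at room temperature, then cultured overnight at 37 C. Thallium flux was read with FluxOr dye. Rate constants were normalized to DMSO controls.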
KCNH2 3.1 block = qHTS for Inhibitors of KCHN2 3.1: Mutant qHTS; Potassium voltage-gated channel subfamily H member 2, brain isoform KCNH2 3.1 (human); U2OS KCNH2 3.1, thallium flux FluxOr; active compounds read low; activity change, % (tested at about 1.8 µM); 340,000 tested, 0.95% active; AID 720553, 2013;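 active = maximum activity change below -70%; inconclusive = maximum activity change from -70% to -50%; inactive = maximum activity change above -50%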;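 also: thallium influx rate constant from kinetic fluorescence after stimulation buffer; % is scaled to controls: 0 for no effect and ±100 for the full control effect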
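Thallium flux read-out: FluxOr dye with Red40 quencher in HBSS/HEPES, 45 min at RT. Rate constants from kinetic reads were normalized to positive and negative DMSO controls. Cells: U2OS virally expressing the 3.1 isoform.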
MCF10A rereplic = A quantitative high throughput screen for small molecules that induce DNA re-replication in MCF 10a normal breast cells. MCF 10A DNA re-replication, Hoechst nuclear intensity, 48 h. Potency, µM (top dose mostly 46.1 µM), for the others: at the top dose activity, positive = re-replication, actives largely listed as activators. 350,000 tested, 2.9% active. AID 624296, 2012; also: potency is read from the fitted curve at half-maximal effect; % of control where 0% means no effect; nearly all actives have a fitted effect of over 50% in size
SW480 rereplic = A quantitative high throughput screen for small molecules that induce DNA re-replication in SW480 colon adenocarcinoma cells. 340,000 tested, 1.8% active. AID 624297, 2012. Potency, µM (series often up to 46.1 µM), for the others: at the highest dose re-replication activation, hits mostly activators. SW480 DNA re-replication, Hoechst DNA content imaging, 48 h; also: potency is read from the fitted curve at half-maximal effect; % of control where 0% means no effect; nearly all actives have a fitted effect of over 55% in size
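SW480 cells exposed to compounds for 48 hr at 37 C, 5% CO2, then Hoechst-stained 40 min. Nuclear DNA content imaged by fluorescence scanning (405 nm excitation, 500-530 nm emission); re-replication scored as increased high-intensity nuclei.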
KB-V1 MDR tox = qHTS assay for MDR1-selective chemotherapeutics: Primary screen using the drug-selected MDR subline cells KB-V1. AID 1347076, 2019. KB-V1 MDR cells viability, CellTiter-Glo, 72 h. 400,000 tested, 3.4% active. Potency, µM (doses to about 46.1 µM), usual class: cytotoxic; also: potency is read from the fitted curve at half-maximal effect; % is scaled to controls: 0 for no effect and ±100 for the full control effect; nearly all actives have a fitted effect of over 60% in size
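Following 72 h at 37 degrees C with compound, KB-V1 cell viability was read by CellTiter-Glo luminescence, medium being phenol-red-free DMEM plus 10% FBS; concentration-response parameters came from normalized, curve-fitted qHTS data.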
Starred values were filed as active, the others as inactive; i = inactive; ? = inconclusive; . = no result shown; [ ] = remark or other dose. A selection: hits, their analogues and other compounds. The true share with any hit is near 7.6%. Unless noted, calls follow the shape of the dose curve; as a rule, active = well fitted curve in the direction sought with a large enough effect; inconclusive = small, poorly fitted or top-dose-only effect, or another doubt; inactive = no such curve, though single readings can be large; an effect the other way counts as inactive or inconclusive.

SMILES	KB-3-1 cytotox	hERG WT inh	KCNH2 3.1 block	MCF10A rereplic	SW480 rereplic	KB-V1 MDR tox
COc1ccc(NS(=O)(=O)c2cc(C)ccc2NC(=O)c2cc(C)oc2C)cc1	0.041µM*	1	4	0.65µM*	0.73µM*	0.26µM*
Cc1ccc(C[n+]2cc(-c3ccc(Cl)cc3)n3c2CCC3)cc1	6.5µM*	-5	-23	11%	2%	?
COc1cc(/C=C/C(=O)O)cc(S(=O)(=O)NCc2ccc3c(c2)OCO3)c1OC	i	-4	7	-1%	-1%	i
Nc1c(O)ccc2c1C(=O)c1ccccc1C2=O	i	0	19	0%	.	i
CCn1cc2nc(SCC(=O)Nc3ccc(OC)c(OC)c3)n(Cc3ccc(Cl)cc3)c(=O)c2n1	i	.	.	.	.	i
C=CCC1NS(=O)(=O)OC2CCCC12 (stereo unspecified)	?	.	.	28%	-12%	i
O=Cc1ccc2cccnc2n1	i	-16	-1	-2%	1%	i
COc1ccc(NC(=O)CN2CCN(CC(=O)Nc3cc(OC)cc(OC)c3)CC2)cc1	i	-26	-81*	-16%	-5%	i
CCCN=Cc1ccc(O)cc1	i	-3	-4	15%	-1%	?
O=C(NC(NC(=S)Nc1c(Cl)cccc1Cl)C(Cl)(Cl)Cl)c1cccc([N+](=O)[O-])c1 (stereo unspecified)	?	-1	-8	6.5µM*	?	?
Fc1cccc2sc(Nc3nc4cc5c(cc4s3)OCCO5)nc12	?	-5	-6	5.2µM*	-6%	i
O=C(CCC(=O)N1CCOc2ccc(Cl)cc21)NCCCN1CCOCC1	i	-1	-2	3%	-6%	i
C=C1NN(CC2CC2)C(=O)N1c1ccc(OCc2ccccc2)cc1	i	.	.	.	.	i
O=C(Cn1c(=O)n(-c2ccc(F)cc2)c(=O)c2sccc21)c1ccccc1	i	-8	1	-4%	-104%	21µM*
COc1cc(OC)cc(-c2cc3nc(C)c(CCC(=O)NC(C)CCc4ccco4)c(C)n3n2)c1 (stereo unspecified)	i	-2	5	?	-3%	i
O=C(/C=C/c1ccccc1)CC(=O)c1ccccc1O	i	.	-17	13µM*	?	?
Cc1nnc2c3ccccc3c(-c3cccs3)nn12	?	-4	-85*	19%	1%	?
COc1ccc(N(CC(=O)NC2CCCCCC2)S(=O)(=O)c2c(C)nn(C)c2C)cc1	?	-4	-32	6%	9%	8.2µM*
CCCCNC(=O)C1CCC(CNS(=O)(=O)c2cccc3nsnc23)CC1 (stereo unspecified)	i	-4	-1	0%	-10%	i
Cc1ccccc1CNc1ncnc2c1ncn2C1OC(CO)C(O)C1O (stereo unspecified)	.	.	.	13%	-3%	.
CCN(CC)c1cccc(OC(=O)c2cccnc2Cl)c1	i	10	-16	3%	-8%	i
COC(=O)c1sccc1-c1ccc(C(=O)Nc2cccc(Cl)c2)o1	i	7	-3	?	6%	16µM*
COc1cccc(-c2cnc3c(NC=O)cc(-c4ccoc4)cn23)c1	i	.	.	.	.	?
CCOC(=O)c1c(C)c(C(=O)N(C)C2CCCCC2)c(C)n1C	i	21	-9	-1%	-4%	15µM*
O=C(NCc1ccccc1)c1cc2ccccc2o1	i	-8	-1	-1%	9%	?
SMILES	KB-3-1 cytotox	hERG WT inh	KCNH2 3.1 block	MCF10A rereplic	SW480 rereplic	KB-V1 MDR tox
CC(=Nc1ccccc1)C1=C(O)C(Cc2ccc(O)cc2)NC1=O (stereo unspecified)	0.21µM*	5	-1	0.46µM*	0.13µM*	?
FC(F)(F)c1cccc(N2CCN(c3nnnn3-c3ccccc3)CC2)c1	i	1	-7	13%	11%	?
COc1ccccc1NS(=O)(=O)c1cc(C(=O)NCC(c2ccc(F)cc2)N2CCOCC2)ccc1C (stereo unspecified)	i	-2	-6	3%	1%	i
Clc1ccc(-n2nnnc2-c2cnc3ccccc3c2-c2ccccc2)cc1	i	-19	-11	-4%	-8%	16µM*
N#Cc1c(NCCN)nc(-c2ccco2)c2c1CCCC2	?	4	-2	12µM*	18µM*	?
Cc1cc(C)c2cc(C#N)c(N3CCCN(C(=S)NCCCN(C)C)CC3)nc2c1	?	1	1	7.3µM*	?	?
CCCCCCC1CCC(C(=O)NC(CCSC)C(=O)NC(C(=O)OC)C(C)C)CC1 (stereo unspecified)	i	-8	-26	7.3µM*	17%	i
Cc1ccc(Sc2ncccc2COC(=O)Nc2ccccc2)cc1	?	-11	-6	18µM*	5%	i
O=CNCCCc1nc2ccccc2n1CCc1ccccc1	i	8	-5	14%	-2%	i
O=C(Nc1ccccc1N1CCCCC1)c1cccc(Cl)c1	i	3	11	21µM*	0%	i
Cc1ccnc(N2CCCC(C(=O)Nc3ccc(C)c(C)c3)C2)n1 (stereo unspecified)	i	-1	-8	16µM*	-7%	i
Cc1nnc(NC(=O)c2nc(S(=O)(=O)Cc3ccccc3C)ncc2Cl)s1	?	-15	1	2.6µM*	?	?
O=C(CSc1ccccn1)Nc1ccc(Cl)cn1	i	15	10	7%	-1%	i
COc1ccc(C2c3c(ncn(CCCN4CCOCC4)c3=N)Oc3ccc4ccccc4c32)cc1OC (stereo unspecified)	i	-11	7	14%	18µM*	i
CCc1ccc(N2C(=O)CSC23C(=O)N(Cc2cccc(OC)c2)c2ccccc23)cc1 (stereo unspecified)	?	.	.	.	.	10µM*
CN(C)c1ccc(C=Nc2cncc3ccccc23)cc1	?	.	.	.	.	i
